# Paper PMC5540273 (PLoS ONE, 2017)
# Test system: WNK4
# Details: concentration: 1 μM, replicates: in singlicate; n = 1
# 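Also: KINOMEscan kinase panel screen.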
row,SMILES,%Inh [%]
1,CCn1cnc2c(N)ncnc21 [GW345098],0
2,Cl.Nc1ncnc2occ(-c3ccc(NC(=O)Nc4cc(C(F)(F)F)ccc4F)cc3)c12 [SB-707548],13
3,CC(=O)Nc1ccc(COc2ccc(Nc3ccnc4cc(-c5ccccn5)ccc34)cc2)cc1.Cl [GW440148],83
4,Cc1nnc(-c2ccc3occ(-c4ccc(C(C)O)cc4)c3c2)o1 (stereo not shown),0
5,Cc1nnc(-c2ccc3ncc(-c4ccc(S(C)=O)cc4)n3c2)o1 (stereo not shown),7
6,c1ccc(-c2n[nH]cc2-c2ccnc3ccccc23)nc1 [GW271431],0
7,CCCCCc1nc2c(N)ncnc2n1CCCCC [SKF-97255],0
8,CN1c2ccc(CNc3ccc(F)cc3)cc2-c2c(cnn2C)S1(=O)=O,0
9,NCC(NC(=O)c1cc(-c2cn[nH]c2)c(-c2ccnc3[nH]ccc23)s1)c1ccccc1.O=C(O)C(F)(F)F.O=C(O)C(F)(F)F (stereo not shown) [GSK1325775],24
10,O=C(Nc1n[nH]c2cc(-c3cccc(F)c3)ccc12)C1CC1 [SB-735464],22
11,COc1ccc(COc2cc(-n3cnc4ccccc43)sc2C(N)=O)cc1 [GSK1024304],13
12,CN(C(=O)c1ccc(-c2cc(-c3c[nH]nc3-c3ccccn3)ccn2)cc1)C1CCOCC1 [GW810083],0
13,O=c1cc(N2CCOCC2)nc2n(Cc3cccc(Cl)c3Cl)c(C3CC3)nn12 [GSK2358994],0
14,COc1cc2ncn(-c3cc(OCc4sccc4Cl)c(C(N)=O)s3)c2cc1OC [GSK448459],31
15,CCc1ccnc(/C=C/c2n[nH]c3cc(Sc4ccccc4C(=O)NC)ccc23)c1,0
16,CSc1ccc(-c2cc3ncnc(SCC(=O)O)c3s2)cc1,0
17,COc1ccc(Nc2nccc(N3CCC(NC(=O)Nc4cc(C)ccc4C)C3)n2)cc1 (stereo not shown) [GSK1379741],40
18,Cc1c(Cn2c(C)nn3c(=O)cc(N4CCOC(C)C4)nc23)cccc1C(F)(F)F (stereo not shown) [GSK2344444],0
19,O=C1NC(=O)C(N2CCc3ccccc32)=C1c1cccc(Cl)c1 [SB-408010],89
20,Cn1ccc2ncnc(Oc3ccc(NC(=O)Nc4ccncc4)c(Cl)c3)c21,0
21,O=C(NOCC1CC1)c1ccc(F)c(F)c1Nc1ccc(I)cc1Cl,0
22,Cc1ccc(NC(=O)c2ccnc(N3CCN(C)CC3)c2)cc1-c1ccc(C(=O)NCC2CC2)cc1 [GW775604],0

# Test system: T1, YANK1
# T1 construct: gene STK32A
# Details: concentration: 1 μM, replicates: in singlicate; n = 1
row,SMILES,%Inh [%]
1,CC(C)(C)n1cnc2c(N)ncnc21 [SKF-97359],0
2,Cc1cccc(Cn2ccn3c(=O)cc(N4CCOCC4)nc23)c1 [GSK2297542],20
3,c1ccc(-c2cc(-c3c[nH]nc3-c3ccccn3)ccn2)cc1 [GW576604],12
4,O=C(Nc1cccc(-c2nn3ncccc3c2-c2ccnc(Nc3cccc(C(F)(F)F)c3)n2)c1)c1c(F)cccc1F [GSK299495],0
5,COc1cc2c(cc1OC[C@@H](O)CO)ncc1c3ccc(C#N)cc3[nH]c21,19
6,N#Cc1ccc(-c2cc(-c3c[nH]nc3-c3ccccn3)ccn2)cc1 [GW693028],15
7,Fc1ccc(-c2ncn(CCCN3CCOCC3)c2-c2ccccn2)cc1 [SB-211742],0
8,COc1ccc(Nc2nccc(N3CCC(NC(=O)Nc4cccc(C(C)=O)c4)C3)n2)cc1 (stereo not shown) [GSK1379731],0
9,Cn1cc(-c2ccc3c(c2)CCN3C(=O)Cc2ccccc2Cl)c2c(N)ncnc21 [GSK2608885],32
10,CNc1ncnc2[nH]ncc12 [SKF-18355],0
11,Cc1cccc(-c2nc(Nc3ccc4ncsc4c3)c3ccccc3n2)n1 [GW867588],0
12,[2H]C([2H])(c1cccc(C(F)(F)F)c1C)n1ccn2c(=O)nc(N3CCOCC3)cc12 [GSK2336394],11
13,Cc1c2ccc(N(C)c3ccnc(Nc4cccc(S(N)(=O)=O)c4)n3)cc2nn1Cc1ccccc1.Cl.Cl [GW787226],0
14,O=C(c1ccc(-c2cc(-c3c[nH]nc3-c3ccccn3)ccn2)cc1)N1CCOCC1 [GW812171],0
15,CCn1cnc2c(N)ncnc21 [GW345098],0
16,Cl.Nc1ncnc2occ(-c3ccc(NC(=O)Nc4cc(C(F)(F)F)ccc4F)cc3)c12 [SB-707548],0
17,CC(=O)Nc1ccc(COc2ccc(Nc3ccnc4cc(-c5ccccn5)ccc34)cc2)cc1.Cl [GW440148],6
18,Cc1nnc(-c2ccc3occ(-c4ccc(C(C)O)cc4)c3c2)o1 (stereo not shown),5

row,SMILES,%Inh [%]
1,Cc1nnc(-c2ccc3ncc(-c4ccc(S(C)=O)cc4)n3c2)o1 (stereo not shown),0
2,c1ccc(-c2n[nH]cc2-c2ccnc3ccccc23)nc1 [GW271431],19
3,CCCCCc1nc2c(N)ncnc2n1CCCCC [SKF-97255],0
4,CN1c2ccc(CNc3ccc(F)cc3)cc2-c2c(cnn2C)S1(=O)=O,0
5,NCC(NC(=O)c1cc(-c2cn[nH]c2)c(-c2ccnc3[nH]ccc23)s1)c1ccccc1.O=C(O)C(F)(F)F.O=C(O)C(F)(F)F (stereo not shown) [GSK1325775],15
6,O=C(Nc1n[nH]c2cc(-c3cccc(F)c3)ccc12)C1CC1 [SB-735464],0
7,COc1ccc(COc2cc(-n3cnc4ccccc43)sc2C(N)=O)cc1 [GSK1024304],6
8,CN(C(=O)c1ccc(-c2cc(-c3c[nH]nc3-c3ccccn3)ccn2)cc1)C1CCOCC1 [GW810083],0
9,O=c1cc(N2CCOCC2)nc2n(Cc3cccc(Cl)c3Cl)c(C3CC3)nn12 [GSK2358994],0
10,COc1cc2ncn(-c3cc(OCc4sccc4Cl)c(C(N)=O)s3)c2cc1OC [GSK448459],11
11,CCc1ccnc(/C=C/c2n[nH]c3cc(Sc4ccccc4C(=O)NC)ccc23)c1,0
12,CSc1ccc(-c2cc3ncnc(SCC(=O)O)c3s2)cc1,0
13,COc1ccc(Nc2nccc(N3CCC(NC(=O)Nc4cc(C)ccc4C)C3)n2)cc1 (stereo not shown) [GSK1379741],0
14,Cc1c(Cn2c(C)nn3c(=O)cc(N4CCOC(C)C4)nc23)cccc1C(F)(F)F (stereo not shown) [GSK2344444],0
15,O=C1NC(=O)C(N2CCc3ccccc32)=C1c1cccc(Cl)c1 [SB-408010],0
16,Cn1ccc2ncnc(Oc3ccc(NC(=O)Nc4ccncc4)c(Cl)c3)c21,0
17,O=C(NOCC1CC1)c1ccc(F)c(F)c1Nc1ccc(I)cc1Cl,6
18,Cc1ccc(NC(=O)c2ccnc(N3CCN(C)CC3)c2)cc1-c1ccc(C(=O)NCC2CC2)cc1 [GW775604],0
